Bioassay records as filed in PubChem.
FMDV inh – foot and mouth disease virus antiviral activity. Potency, µM (titrated, usually from 57.9 µM), for inactives: at the highest dose activity change, negative = inhibition, hits mostly inhibitors. hit rate 1.2% among 410,000. FMDV antiviral cell-based qHTS. AID 1159524; calls by dose curve; tested in HEK293T cells; further: read-out not given here; potency means the concentration at half of the fitted maximal effect; on the % scale 0 is the no-effect control and ±100 the full control effect; nearly all actives have a fitted effect of over 45% in size
Cycloheximide cs – counter-screen for Shiga toxin inhibitors: cycloheximide protein synthesis inhibition; cell reporter, cycloheximide protein synthesis inhibition counterscreen; max response, %; hit rate 12% among 300,000; AID 2314; in the data active means max response mostly above about 13%, no sharp cut-off; inactive means mostly below about 14%; further: read at 38.3 µM for the half of the compounds with a filed dose; 0% is about no effect
HCV inhibitor – inhibitors of hepatitis C virus infection; Huh7.5.1 HCVcc-Cre infection, luciferase reporter, 44 h; Potency, µM (highest dose often 41.8 µM), without a hit: at the top dose activity change, negative = inhibition, actives largely listed as inhibitors; hit rate 3.4% among 340,000; active means well fitted inhibition curve with a large enough effect; inconclusive means small, poorly fitted or top-dose-only effect, or another doubt; inactive means no such curve, though single readings can be large or run the other way; further: potency means the concentration at half of the fitted maximal effect; on the % scale 0 is the no-effect control and ±100 the full control effect
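A cell-based infection assay in which seeded cells (1,000 per well) receive test compound after 4 h, are inoculated with HCVcc-Cre at approximately 0.5 moi, and are incubated 44 h before luminescence detection.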
Shiga toxin inh – Shiga toxin inhibition; inhibition, % at 38.7 µM; AID 2315; Vero cells, Shiga toxin protein synthesis inhibition reporter; hit rate 9.2% among 290,000; in the data active means inhibition mostly above about 28%, no sharp cut-off; inactive means mostly below about 43%; further: 0% is about no effect
LASV entry inh – blocks Lassa virus binding to or entry into cells; Lassa virus pseudotype entry inhibition, cell reporter; Potency, µM (highest dose often 37.9 µM), for inactives: top-dose activity change, negative = inhibition, most hits filed as inhibitors; hit rate 1.2% among 300,000; AID 540256; calls by dose curve; tested in HEK293 cells; further: potency means the concentration at half of the fitted maximal effect; on the % scale 0 is the no-effect control and ±100 the full control effect; nearly all actives have a fitted effect of over 50% in size
MARV entry inh – inhibitors of Marburg virus binding or cell entry; AID 540276; Potency, µM (titrated, usually from 37.8 µM), for the others: at the highest dose activity change, negative = inhibition, most hits filed as inhibitors; hit rate 1.8% among 300,000; Marburg virus pseudotyped entry inhibition, cell reporter; calls by dose curve; tested in HEK293 cells; further: potency means the concentration at half of the fitted maximal effect; on the % scale 0 is the no-effect control and ±100 the full control effect
Starred values were filed as active, the others as inactive; u = inconclusive; x = no result given; [ ] = dose if it differs, or a comment. An excerpt weighted towards active compounds, which were near 13% of everything screened.

SMILES	FMDV inh	Cycloheximide cs	HCV inhibitor	Shiga toxin inh	LASV entry inh	MARV entry inh
Cc1oc(/N=C/c2ccccc2O)c(C#N)c1C	-14%	7	x	-13	15%[14.3 µM]	1%
N#Cc1c(N)oc(-c2cccs2)c1-c1cccs1	-4%	-1	4%	-11	0%	-28%
CCOc1ccc(NC(=O)c2ccccc2CO)cc1	48%	31*	9%	39	18%	23%[46.1 µM]
Cc1ccc(C(=O)N/C(=C\c2ccc(-c3cc(Cl)ccc3Cl)o2)C(=O)NCc2cccnc2)cc1	-5%	42	10µM*	88	11µM*	u
Cc1ccc(NC(=O)/C(C#N)=C(\N)C(Cl)(Cl)Cl)nc1	-67%	38*	10µM*	76*	u	-20%[46.1 µM]
O=C(Nc1ccc(F)cc1F)c1ccc(-n2cncn2)nc1	-14%	0	11%	-6	11%	16%
CC(=O)Nc1ccc(OCc2nnc(-c3ccc(Cl)cc3)o2)cc1	2%	20*	-14%	58	-6%[46.1 µM]	2%[46.1 µM]
CCOC(=O)c1ccc(-n2ncc(C(=O)OCC)c2N)cc1	23%	21*	u	34	-7%	u
C/C(Cn1cnc([N+](=O)[O-])n1)=N\NC(=O)c1cccc(F)c1	39%	25*	11µM*	96*	26%	-10%
O=C(O)Cc1ccc(CCNS(=O)(=O)c2ccc(Cl)cc2)cc1	x	-5	x	-2	x	x
CCOc1ccc(CN2CCc3nc(N4CCN(c5ccccc5OC)CC4)ncc3C2)cc1OC	20µM*	x	x	x	u	x
COc1cc(/C=N/Nc2nc(-c3ccc(S(=O)(=O)N(C)C)cc3)cs2)ccc1O	35µM*	13*	u	50*	x	x
O=C(O)CCC(=O)Nc1cccc(C(=O)Nc2cccc(Cl)c2)c1	-12%	0	1%	-6	u	-2%
CCC(C(=O)c1ccc2ncccc2c1)c1ccccc1 (stereo unspecified)	-25%	-2	-8%	-9	-29%	-12%
COc1cc(C#Cc2c(-c3cncn3C)n(C)c3ccc(-c4ccc(CN5CCOCC5)cc4)cc23)cc(OC)c1	-25%	x	11µM*	x	x	x
C=CCNc1nc(Cl)nc(Nc2ccc(OC)cc2)n1	10%	22*	-4%	64*	-13%	u
COc1cc(C=NCc2ccccc2)ccc1O	-8%	x	x	x	x	x
Cc1noc(C)c1-c1nc(NC2CCNCC2)c2ccccc2n1	2%	x	x	x	x	x
Cc1ccc(-c2nc3ccccc3[nH]2)cc1NC(=O)c1ccco1	20%	22*	3%	53	4%	7%
CCCCCC(=O)Nc1ccc(N2CCN(CC)CC2)c(Cl)c1	u	60*	22µM*	103*	-1%	2%
CCOc1ccc(/C=N/NS(=O)(=O)c2ccc(C)cc2)cc1OC	0%	-1	3%	-3	x	x
COc1cc(C(=O)NC2CCN(C)CC2)ccc1Nc1ncc2c(n1)N(C1CCCCC1)CCC(=O)N2C	31%	x	1.8µM*	x	x	x
COc1ccccc1C(=O)NNC(=O)c1cc2ccccc2cc1O	32%	x	x	x	x	x
O=C(c1cc(-c2ccncc2)nc2c(Cl)cccc12)N1CCN(c2ccccc2F)CC1	x	-2	x	-14	x	x
CCn1c(SCC(=O)N(Cc2ccccc2)C2CCS(=O)(=O)C2)nc2ccccc2c1=O (stereo unspecified)	0%	-7	12%	-16	-2%	-22%
SMILES	FMDV inh	Cycloheximide cs	HCV inhibitor	Shiga toxin inh	LASV entry inh	MARV entry inh
Fc1cccc(CSc2ccc(-c3ccco3)nn2)c1	40%	67*	-22%	79*	5%	23%
CC(=O)N1c2ccc(S(=O)(=O)N3CCC(C(=O)Nc4cccc(C)n4)CC3)cc2CC1C (stereo unspecified)	-19%	-4	1.3µM*	-3	x	x
COc1cccc(/C=N/Nc2nc(-c3cccnc3)nc3ccccc23)c1	1%	18*	-13%	65*	x	x
CCc1ccccc1NC(=O)c1cc2sccc2n1C	3%	49*	-26%	42*	x	x
CSCCC(NC(=O)c1ccccc1)C(=O)N(C)CC(=O)Nc1ccc(N2CCOCC2)cc1 (stereo unspecified)	-5%	2	x	37	0%	1%
CCOC(=O)c1sc(NC(=S)NC(=O)c2ccccc2)nc1C	62%	42*	10%	165*	x	x
O=S(=O)(Nc1cccc(-c2ccc(N3CCCCCC3)nn2)c1)c1ccccc1Cl	7%	34*	11µM*	58*	x	x
